Laboratory results reported in PubChem BioAssay AID1259324 (C. David Weaver Laboratory, Vanderbilt University, 2017).
Out of some 34,000 compounds screened, fewer than 10 were called active.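 Rule for the calls: active = primary screen hit, no activity in plain HEK293 cells, and in GIRK2-only cells above 5% efficacy rising with concentration; inactive = the rest, including fluorescent compounds.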 A selection follows.

What follows are compounds tested against G protein-activated inward rectifier potassium channel 2 (Homo sapiens) (UniProt P48051) (assay: GIRK2 activation atop partial GPCR stimulation – cell-based, HEK293, thallium flux, summary (AID 1259324)). Settings: HEK293 GIRK2/NPY4 cells, thallium flux fluorescence.
Chain of G protein-activated inward rectifier potassium channel 2 (Homo sapiens) (P48051 whole entry, looked up): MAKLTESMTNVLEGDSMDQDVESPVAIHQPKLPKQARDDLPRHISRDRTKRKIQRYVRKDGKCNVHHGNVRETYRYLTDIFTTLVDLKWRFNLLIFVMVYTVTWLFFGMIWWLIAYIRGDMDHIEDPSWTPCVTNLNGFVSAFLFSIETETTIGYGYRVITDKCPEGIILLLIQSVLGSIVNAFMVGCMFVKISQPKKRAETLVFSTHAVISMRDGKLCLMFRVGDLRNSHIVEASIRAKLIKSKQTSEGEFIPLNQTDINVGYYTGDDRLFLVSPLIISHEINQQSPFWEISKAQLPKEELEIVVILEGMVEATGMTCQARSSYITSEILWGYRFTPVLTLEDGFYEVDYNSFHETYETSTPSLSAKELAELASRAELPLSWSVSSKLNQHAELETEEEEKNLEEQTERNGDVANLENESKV

outcome, inactive:
COc1ccc(NC(=O)c2ccc(C(F)(F)F)cc2)cc1N1CCCC1=O, O=C(NC1CC(=O)N(C2CC2)C1)c1ccc(-n2cccc2)cc1 (stereo not given), O=C(c1cccc(Cl)c1)N1CCOC(c2ccc(C(F)(F)F)cc2)C1 (stereo not given), CC1CCN(C(=O)CN2CCN(c3nccn3-c3cccc(Cl)c3)CC2)CC1, COc1cccc(C(=O)NNC(=O)c2ccc(=O)n(Cc3ccccc3)c2)c1OC, O=C(NCCCO)C(=O)Nc1ccc2c(c1)OCCO2, O=C(CSc1nc2ccsc2c(=O)n1CCc1ccccc1)Nc1ccccc1F, COCCNc1oc2c(c1-c1ccc([N+](=O)[O-])cc1)c(=O)oc1ccc(C)cc12, O=C(CN1CCOCC1)Nc1ccccc1-c1nc2ccccc2[nH]c1=O, O=S1(=O)CCC(n2nc(-c3ccco3)cc2NS(=O)(=O)c2cccc(Cl)c2)C1 (stereo not given), CC(C)(C)OC(=O)C1=NN(c2ccc(Cl)cc2)c2ncccc2S1(=O)=O, CCn1nnc2c(NCc3ccccc3OC)ncnc21, Cc1ccc(C(CNC(=O)C(=O)NCc2ccccc2)N2CCOCC2)cc1 (stereo not given), CS(=O)(=O)N1CCN(CCNC(=O)c2ccc([N+](=O)[O-])o2)CC1, O=C(NCc1cccs1)C(=O)NCC1CCN(C(=O)/C=C/c2ccco2)CC1, O=C(NCc1cccs1)C(=O)NCC1CCCO1 (stereo not given), COc1ccc(OC)c(CNC(=O)c2snc(-c3cccc(F)c3)c2N)c1, COc1ccc(CCNC(=O)COc2ccccc2Br)cc1OC, COc1cc(C)c(C)cc1S(=O)(=O)N1CCN(c2ccc(-c3cccnc3)nn2)CC1, COc1ccc(S(=O)(=O)CCCC(=O)Nc2nc(-c3ccc([N+](=O)[O-])cc3)cs2)cc1, Cc1nc(NCCNC(=O)Nc2ccccc2)cc(-n2cccn2)n1, CCN1CCc2nc(-c3ccccc3)n(CC(=O)Nc3cc(OC)cc(OC)c3)c(=O)c2C1, O=C(NCCC1=CCCCC1)C(=O)Nc1cccc(N2CCCCC2=O)c1, O=C(CN1CC(c2nc(-c3ccsc3)no2)C1)NCCc1ccccc1, Cc1nn(-c2nc(C)c(C)c(=O)[nH]2)c(C)c1CCC(=O)Nc1ccc(C(F)(F)F)cc1, O=C(Cc1ccc(NS(=O)(=O)C2CC2)cc1)NCC(F)(F)F, O=C(Cc1csc(-n2cccc2)n1)Nc1nc2ccccc2s1, Cc1cccc(NC(=O)N2CCN(c3ccc4nnc(C5CC5)n4n3)CC2)c1C, CCOc1ccc2nc(NC(=O)Cn3cnc(C(C)C)cc3=O)sc2c1, Cc1ccc(-n2ccnc2N2CCN(C(=O)c3ccccc3)CC2)cc1, CS(=O)(=O)N1CCC(C(=O)Nc2nc3ccc(F)cc3s2)CC1, Cc1nc(-c2cccc(NC(=O)Cc3c(C)[nH]c(=O)[nH]c3=O)c2)cs1, COc1cc(COCC2CCN(C(=O)/C=C/c3ccccc3Cl)CC2)cc(OC)c1, O=C(c1ccc([N+](=O)[O-])o1)N1CCN(Cc2nnnn2-c2ccc(F)c(F)c2)CC1, CC(C)(C)CN(C(=O)c1ccco1)c1ccncc1, COc1ccccc1CNC(=O)C1CN(C(C)=O)C1, Cc1ccccc1C(=O)NCCNC(=O)c1ccc(NC(=O)C(C)C)cc1, O=C(Nc1cccs1)N1CCN(c2ccc(-c3ccco3)nn2)CC1, CC(C)CCn1nc2ccc(S(=O)(=O)N3CCOCC3)cn2c1=O, Cn1nnc2c(N3CCN(C(=O)NCCOc4ccccc4)CC3)ncnc21, COc1ccc(NC(=O)C(=O)NCCC(c2ccccc2)c2ccccc2)c(OC)c1, Cc1ccc(Nc2ccc(NC(=O)/C=C/c3ccccc3)cc2)nn1, CCOc1cccc2sc(N(CCN3CCOCC3)C(=O)c3ccco3)nc12, COc1ccc(C=O)cc1Cn1c(=O)n(CCCCC(=O)NCC(C)C)c(=O)c2ccccc21, COc1cc(OC)cc(-n2c(-c3ccco3)nc3nc4ccccc4nc32)c1, Cc1ccc2nc(C3CC(=O)N(c4ccccc4)C3)[nH]c2c1 (stereo not given), COc1ccc(CCNC(=O)Cn2nc(-c3ccc(Cl)cc3)ccc2=O)cc1, O=C(NN1CCOCC1)c1ccc(N2CCC(Cc3ccccc3)CC2)nn1, CS(=O)(=O)N1CCCCC1C(=O)Nc1nc(-c2ccccn2)cs1 (stereo not given), O=C(NCCCN1CCOC(c2ccccc2)C1)c1cc2ccccc2oc1=O (stereo not given), COc1ccc(NC(=O)NCC(C)(O)C2CC2)cc1OC (stereo not given), CSc1cccc(NC(=O)NCCNc2cc(-n3cccn3)ncn2)c1, CSc1ccccc1CN1CCC(CNC(=O)c2ccc(S(=O)(=O)N(C)C)cc2)CC1, COc1ccc(N2C(=O)CN(CCC3=CCCCC3)C3CS(=O)(=O)CC32)cc1Cl (stereo not given), COc1cc(NC(=O)CSC2=NC3(CCCC3)N=C2c2ccccc2)cc(OC)c1, Cc1ccc(N2CC(C(=O)NCC3CCN(S(=O)(=O)C4CC4)CC3)CC2=O)cc1C (stereo not given), Cc1cc(-c2nnc(NC(=O)C(c3ccccc3)c3ccccc3)o2)nn1C, CCOC(=O)CNC(=O)C1COCC(=O)N1Cc1ccccc1 (stereo not given), COc1ccc(CCNC(=O)CCc2sc(C)nc2-c2cccs2)cc1, O=S(=O)(N1CCCCCC1)N1CCN(c2ccccc2F)CC1, CCOC(=O)c1cn[nH]c1S(=O)(=O)NCc1ccccn1, CSc1cccc(-n2nnc(C(=O)OCc3nc(-c4ccccc4)oc3C)c2C)c1, CN(C)C(CNC(=O)C(C)(C)C)c1ccccc1Cl (stereo not given), CC(C)CCn1nc2ccc(S(=O)(=O)N3CCCCC3)cn2c1=O, COc1ccc(NC(=O)Cn2cc(-c3ccccc3)c(N(C)C)n2)cc1OC, Cc1cc(NC(=O)C(=O)c2c(C)[nH]c3ccccc23)n(-c2nc(-c3cccs3)cs2)n1, COc1ccc(NC(=O)c2ccccc2SC)cc1N1CCCCC1=O, Cc1cc(-c2nnc(NC(=O)c3ccc(S(=O)(=O)N4CCCC4)cc3)o2)n(C)n1, COC(=O)c1ccc(OC)cc1CN1C(=O)N(c2cc(F)ccc2F)S(=O)(=O)c2ccccc21, Cc1ccc(Nc2ccc(NC(=O)c3ccc(Br)o3)cc2)nn1, Cc1csc(NC(=O)CSc2nc(=O)n(N3CCN(C)CC3)c3c2CCC3)n1, Cc1nnc(CNC(=O)C(C)n2nnc3ccccc3c2=O)o1 (stereo not given), O=C(NCCN1CCOCC1)C(=O)NCC(F)(F)F, CC(=O)N1CCN(S(=O)(=O)c2ccc(C(=O)NCc3cccnc3)cc2)CC1, COc1cc(C(=O)Nc2ccc3c(c2)N(C(=O)C2CC2)CCC3)cc(OC)c1OC, CC(Sc1ccnc2c1c(=O)n(C)c(=O)n2C)C(=O)O (stereo not given), Cn1nc(NC(=O)C(C)(C)Oc2ccc(Cl)cc2)c2c1NC(=O)CC2c1ccco1 (stereo not given), CS(=O)(=O)c1ccc(NC(=O)c2ccc(Cl)c(S(=O)(=O)N3CCOCC3)c2)cc1, CCOC(=O)Nc1nc(CC(=O)Nc2ccc(OC)cc2)cs1, O=C(NCc1ccc(Cl)cc1)C(=O)NCC1CCN(C(=O)c2cccnc2)CC1, Cc1cc(S(=O)(=O)NCC(O)c2ccc(C(F)(F)F)cc2)ccc1F (stereo not given), Cc1ccc(Oc2ccc(N(C)C(=O)c3cccc(F)c3)cc2)nn1, CCOc1ccc(-c2cc(=O)n(CCCC(=O)Nc3cc(C)ns3)cn2)cc1, Cc1noc(C)c1S(=O)(=O)N1CCN(Cc2nc(-c3ccco3)cs2)CC1, CC1CCN(c2oc(-c3ccc(S(=O)(=O)N(C)Cc4ccccc4)cc3)nc2C#N)CC1, O=C(NCC1CCN(S(=O)(=O)C2CC2)CC1)c1ccccn1, CCOC(=O)C(CC)Sc1ccnc2c1c(=O)n(C)c(=O)n2C (stereo not given), CN1CCN(C(CNC(=O)C(=O)NCc2ccc(Cl)cc2)c2cccn2C)CC1 (stereo not given), CCN1CCc2nc(-c3ccccc3)n(CC(=O)Nc3cccc(Cl)c3C)c(=O)c2C1, CC(C)C(=O)N1CCCc2ccc(NC(=O)C(=O)NCCCc3ccccc3)cc21, CCOc1ccc(NS(=O)(=O)c2cccc(OC)c2)cc1, COc1cc(S(=O)(=O)N2CCN(CCO)CC2)ccc1Cl, O=C(N1CCC(c2cccs2)CC1)C1(c2ccc(F)cc2)CC1, CS(=O)(=O)N1CCN(Cc2nnnn2-c2ccc(F)cc2)CC1, CCn1c(SCC(=O)N(C)c2ccccc2)nnc1-c1cn(C)nc1OC, O=C(NCCN1CCC(c2cccs2)CC1)C(=O)Nc1ccc2c(c1)OCO2, CCCNC(=O)C(=O)Nc1c2c(nn1C(C)(C)C)CSC2, O=C(Nc1ccc(Cl)cc1)N1CCC2(CC1)NC(=O)N(CCOc1ccccc1)C2=O, O=C(CCn1ccc(=O)[nH]c1=O)N1CCN(c2ccc(-c3ccccn3)nn2)CC1, Cn1cnc2cc(OC(=O)c3ccc(=O)[nH]n3)ccc21, O=C(Cc1ccc2c(c1)OCO2)Nc1nnc(-c2ccc(Br)s2)o1, CC1(C)Cc2cccc(OCCCS(=O)(=O)N3CCCCC3)c2O1, O=C(Cn1cnc(-c2cccs2)cc1=O)NCCOc1ccc(F)cc1, COC(=O)c1ccc(-c2csc(NC(=O)CS(=O)(=O)Cc3ccccc3)n2)cc1, Cc1cccc(C(=O)Nc2cc(-c3ccco3)nn2-c2nc(C)cc(=O)[nH]2)c1
